Consider 25 compounds from PubChem BioAssay (NCI).

The structures appear in SMILES notation. The panel holds about 83,000 compounds, 20% with a hit somewhere; the sample as a whole holds those more often.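 Assay: single dose, 48 h. Readout: percent growth (0 = no net growth; negative = cell death). Active: <10.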 A number with no mark means an inactive call. Calls of active or inactive are those of the source.

This experiment deals with MDA-MB-468 breast. In words: NCI-60 one-dose screen, 48 h (100 = growth as untreated, 0 = no growth, -100 = all killed). The conditions noted are these: 10 µM unless noted.
With `c1cn2c(ccc3nc(-c4cn[nH]c4)c4c(c32)CCCC4)n1`, the growth was 42%.

Turning to `CNC(=O)c1cc(Oc2ccc(NC(=O)c3nc(S(C)(=O)=O)n(C)c3-c3ccc(F)cc3)cc2)ccn1`, the growth was 79.1%.

In the case of `CN1Cc2c(cc(CN3CCCCC3)n2C)C(c2ccc(Br)cc2)C1` (stereo not given), the growth was 56.2%.

For the compound `CCC12CCC[N+]3([O-])CCC4(C(=Nc5ccccc54)C(O)(C(=O)OC)C1)C23` (stereo not given), the growth was 112%.

Regarding `Nc1c(Cl)cc(N=Nc2ccccc2)cc1Cl`, the growth is -61.3% (active).

Regarding `O=C(/C=C\c1ccc2ccccc2n1)c1cc(Cl)ccc1O`, the growth was 107%.

Take `O=C(CCl)Oc1ccc([N+](=O)[O-])cc1`: the growth is 112%.

Consider `CCn1c2ccc(/C=N/NS(=O)(=O)CCN(C)C)cc2c2cc(/C=N/NS(=O)(=O)CCN(C)C)ccc21`, for which the growth is 92.9%.

`O=C(Nc1ncc([N+](=O)[O-])s1)c1cccc([N+](=O)[O-])c1`: the growth is 28.1%.

With `N#Cc1nc(-c2ccccc2)oc1S(=O)(=O)N1CCN(c2ccccc2)CC1`, the growth is 98.3%.

For the compound `FC(F)(F)c1ccc(-c2cnc(-c3nn[nH]n3)nc2NC2CCCCCC2)cc1`, the growth is 68.5% [50 µM].

On to `CCN1CCN(Cc2ccc(NC(=O)c3nc4ccc5[nH]ncc5c4c4c3CCCC4)cc2C(F)(F)F)CC1`, for which the growth is -51.9% (active).

For the compound `CN(C)CCCNc1c2ccc(Cl)cc2nc2c1oc1ccccc12`, the growth was -49.6% (active).

In the case of `O=C(O)c1cc([N+](=O)[O-])ccc1Br`, the growth is 96.5%.

With `BrC(Br)(Br)c1cnc2ccccc2n1`, the growth is -24.8% (active).

Consider `CCOc1cc(/C=N\NC(=O)C[N+](C)(C)C)ccc1O`, for which the growth is 123%.

Regarding `C=CCc1c(O)c(C(=O)/C=C/c2ccccc2)c(OC)c2ccoc12`, the growth was 6.58% (active).

For the compound `COc1cc(-c2nn(-c3ccc(NC(=O)Nc4cc(C(F)(F)F)cc(C(F)(F)F)c4)cc3)cc2-c2ccncc2)ccc1Cl`, the growth was -15.2% (active).

With `CC(=O)N(O)c1ccc(/C=C/c2ccccc2)cc1`, the growth is -63.5% (active).

Take `CCCCCCCCCCSC(=N)N` (tested in a mixture with another compound): the growth was -9.42% (active).

With `COc1cc2c3c(c4c5ccccc5[nH]c4c2c(OC)c1OC)C(=O)N(CCN1CCOCC1)C3=O`, the growth was 65.7%.

Consider `COC(=O)[C@]12CC[C@@H](C)[C@H](C)[C@@H]1C1=CC[C@@H]3[C@@]4(C)CC(=O)[C@H](OC(=O)c5ccco5)[C@@]5(C)COC(=C45)C[C@@]3(C)[C@]1(C)CC2`, for which the growth is 8.15% (active).

Consider `CC1(C)C(=O)/C(=C\c2cccnc2)C[C@]2(C)[C@H]3CC=C4[C@@H]5C[C@@](C)(C(=O)O)CC[C@]5(C)CC[C@@]4(C)[C@]3(C)CC[C@@H]12`, for which the growth was 95.8%.

Turning to `CCCCN1CCCn2c1nc1c2c(=O)n(CCC)c(=O)n1CCC`, the growth is 101%.

In the case of `COc1ccccc1C1OC2=Nc3cc(C)c(C)cc3NC2C1=O` (stereo not given), the growth was 66.2%.
